Test [1] in a line: qHTS assay to identify small molecule antagonists of the thyroid receptor (TR) signaling pathway (AID 743065). Also: nearly all actives have a fitted effect of over 55% in size. Also: potency is read from the fitted curve at half-maximal effect. The procedure, abridged: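 GH3.TRE-Luc rat pituitary cells (two TREs driving luciferase) were dosed with compound, then stimulated with 1 nM T3 (final) for 23.5 h at 37 C. ONE-Glo luminescence was the read-out, with CellTiter-Fluor fluorescence as the cytotoxicity counter-screen.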

Test [2] relates to thyroid hormone receptor (rat, GH3 cells). In words: qHTS assay to identify small molecule agonists of the thyroid receptor (TR) signaling pathway (AID 743066; calls by dose curve).
Test [3] has as its target Estrogen receptor (Homo sapiens) (UniProt P03372). Briefly: qHTS assay to identify small molecule antagonists of the estrogen receptor alpha (ER-alpha) signaling pathway (AID 743069; active = well fitted curve in the direction sought with a large enough effect in the signal ratio in the repeat runs, not every such curve was filed as active; the % refers to the signal ratio). The procedure, abridged:
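Reporter cells (ER-alpha-bla, HEK293 background) are conditioned overnight in stripped-serum medium (2% charcoal-stripped FBS). Compound and 17beta-estradiol exposure runs 18 hr at 37C, 5% CO2.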

The nature of test [4]: qHTS assay to identify small molecule antagonists of the estrogen receptor alpha (ER-alpha) signaling pathway - cell viability counter screen (AID 743074; calls by dose curve;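 also: HEK293 cells carrying ER-alpha-UAS-bla reporter stimulated with 17beta-estradiol; nearly all actives have a fitted effect of over 45% in size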).
Test [5] concerns the target Estrogen receptor (Homo sapiens) (UniProt P03372). Briefly: qHTS assay to identify small molecule agonists of the estrogen receptor alpha (ER-alpha) signaling pathway (AID 743075; calls by dose curve;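 also: HEK293 GripTite cells with ER-alpha and UAS-driven beta-lactamase reporter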).
Test [6] has the same target. Briefly: qHTS assay to identify small molecule agonists of the estrogen receptor alpha (ER-alpha) signaling pathway using the BG1 cell line (AID 743079). Also: nearly all actives have a fitted effect of over 20% in size. The conditions noted are these: BG1Luc4E2 cells, ERE-luciferase agonist, 22 h; activation: at 70.3 µM (top of the series) unless noted.
A short description of test [7]: qHTS assay to identify small molecule antagonists of the estrogen receptor alpha (ER-alpha) signaling pathway using the BG1 cell line (AID 743080; calls by dose curve;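 also: BG1 cells stimulated with 17beta-estradiol alongside compound; nearly all actives have a fitted effect of over 25% in size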). The procedure, abridged: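 BG1Luc4E2, endogenous ER-alpha, 4xERE-luc; 5 d charcoal-stripped FBS, phenol red free; 24 h plating; cpd + 17beta-estradiol 21.5 h, 37 C/5% CO2; CellTiter-Fluor viability 30 min, then ONE-Glo luciferase 30 min RT.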

A short description of test [8]: qHTS assay to identify small molecule antagonists of the estrogen receptor alpha (ER-alpha) signaling pathway using the BG1 cell line - cell viability counter screen (AID 743081).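 Also: compound given together with 17beta-estradiol as the ER stimulus; nearly all actives have a fitted effect of over 45% in size.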
The next test concerns the target Aromatase (Homo sapiens) (UniProt P11511). In words: qHTS assay to identify aromatase inhibitors (AID 743083). Also: nearly all actives have a fitted effect of over 55% in size.
Test [9] can be described thus: qHTS assay to identify aromatase inhibitors - cell viability counter screen (AID 743084).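 Also: cells stimulated with testosterone during compound exposure; nearly all actives have a fitted effect of over 55% in size.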
Test [10] addresses Aryl hydrocarbon receptor (Homo sapiens) (UniProt P35869). Briefly: qHTS assay to identify small molecule that activate the aryl hydrocarbon receptor (AhR) signaling pathway (AID 743085). Also: nearly all actives have a fitted effect of over 15% in size. Also: potency is read from the fitted curve at half-maximal effect.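 As to activation: HG2L7.5c1 human HepG2 liver cells with stably integrated DRE-driven firefly reporter.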 The procedure, abridged:
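HepG2 cells (HG2L7.5c1) stably carrying a firefly luciferase reporter driven by 20 dioxin responsive elements were exposed to compound for 24 h at 37C after a 5 h settling period; luminescence rise (ONE-Glo) indicated activation.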

The nature of test [11]: qHTS assay to identify small molecule that activate the aryl hydrocarbon receptor (AhR) signaling pathway - cell viability counter screen (AID 743086).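 Also: HepG2 liver cells carrying the AhR DRE luciferase reporter; nearly all actives have a fitted effect of over 45% in size.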 Put shortly:
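HepG2-AhR-luc (HG2L7.5c1) cells, 4000/well, treated 24 h at 37 C with compound; viability measured as CellTiter-Fluor fluorescence after 30 min in the same wells as the luciferase read.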

Test [12] deals with Peroxisome proliferator-activated receptor gamma (Homo sapiens) (UniProt P37231). In words: qHTS assay to identify small molecule agonists of the peroxisome proliferator-activated receptor gamma (PPARg) signaling pathway (AID 743094; active = well fitted activation curve with a large enough effect in the signal ratio in the repeat runs, not every such curve was filed as active; the % refers to the signal ratio; also: potency is read from the fitted curve at half-maximal effect). Put shortly: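 GeneBLAzer PPARg UAS-bla HEK293H cells carrying a stably integrated beta-lactamase reporter were pre-incubated 5 h at 37C, then exposed to compounds in DMSO for 17 h at 37C; LiveBLAzer B/G FRET substrate was added for 1 h at room temperature and fluorescence read.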

A short description of test [13]: qHTS assay to identify small molecule antagonists of the peroxisome proliferator-activated receptor gamma (PPARg) signaling pathway - cell viability counter screen (AID 743194). Also: nearly all actives have a fitted effect of over 55% in size. The conditions noted are these: Potency: co-treated with 50 nM rosiglitazone unless noted. Put shortly: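 Cytotoxicity counter screen in PPARg-bla HEK293H cells, same wells as reporter assay. Compounds plus 50 nM rosiglitazone (final) for 17 h at 37 C, then viability read by CellTiter-Glo luminescence.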

The nature of test [14]: qHTS assay for small molecule agonists of the antioxidant response element (ARE) signaling pathway - cell viability counter screen (AID 743203; calls by dose curve; also: nearly all actives have a fitted effect of over 55% in size). Put shortly:
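CellSensor ARE-bla HepG2 cells, 2,000 per well, rested 5 hrs at 37C/5% CO2, then exposed to compound in DMSO for 16 hrs; viability read as CellTiter-Glo luminescence after 30 min at room temperature, in the reporter wells.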

The nature of test [15]: qHTS assay for small molecule activators of the heat shock response signaling pathway - cell viability counter screen (AID 743209). Also: nearly all actives have a fitted effect of over 50% in size. The procedure, abridged:
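CellSensor HSE-bla HeLa cells, plated overnight at 37 C/5% CO2, were exposed to compounds in DMSO for 5 h at 37 C. Viability was then read in the same wells by CellTiter-Glo luminescence after 30 min at room temperature.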

Test [16] in a line: qHTS assay for small molecule activators of the heat shock response signaling pathway (AID 743210; active = well fitted activation curve with a large enough effect in the signal ratio in the repeat runs, with a control signal flat, not every such curve was filed as active; the % refers to the signal ratio;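 also: HeLa cells with beta-lactamase reporter driven by heat shock elements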). Put shortly:
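Quantitative high-throughput format using an engineered HeLa line in which heat shock response elements drive beta-lactamase; after 5 h with compound, cells received a B/G FRET substrate and fluorescence was read.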

Test [17] concerns the target Peroxisome proliferator-activated receptor gamma (Homo sapiens) (UniProt P37231). Briefly: qHTS assay to identify small molecule antagonists of the peroxisome proliferator-activated receptor gamma (PPARg) signaling pathway (AID 743191; calls by dose curve; also: nearly all actives have a fitted effect of over 30% in size). Put shortly:
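GeneBLAzer PPARg UAS-bla HEK293H cells, 5 h post-plating, exposed to compounds 17 h at 37C. LiveBLAzer B/G FRET substrate added for 1 h at room temperature; beta-lactamase reporter read by fluorescence intensity.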

Test [18] can be described thus: qHTS assay for small molecule agonists of the antioxidant response element (ARE) signaling pathway (AID 743202; active = well fitted activation curve with a large enough effect in the signal ratio in the repeat runs, not every such curve was filed as active; the % refers to the signal ratio). Put shortly:
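Agonist mode reporter screen: HepG2 cells with ARE-controlled beta-lactamase are incubated with test compounds for 16 h at 37 C, and beta-lactamase activity is measured as fluorescence of cleaved B/G FRET substrate.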

Test [19] in a line: qHTS assay to identify small molecule agonists of the peroxisome proliferator-activated receptor delta (PPARd) signaling pathway - cell viability counter screen (AID 743211). Also: nearly all actives have a fitted effect of over 55% in size. Put shortly:
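PPARd-bla HEK293H cells (UAS-beta-lactamase reporter) were treated with compounds for 17 h at 37 C. Viability was then read in the same wells by CellTiter-Glo luminescence after 30 min at room temperature.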

Several values for one entry are separate records, joined by “and”; a condition that tells them apart may be missing. Equal values may be shown once. Inconclusive results are not listed. Some compounds were tested as several samples or in several runs, with calls that do not always agree. A number with no mark means an inactive call. Activity calls are given as the source filed them. Unless noted, calls follow the shape of the dose curve; as a rule, active = well fitted curve in the direction sought with a large enough effect in the repeat runs; inconclusive = weak or mixed curves; inactive = no such curve, though single readings can be large; an effect the other way counts as inactive or inconclusive.
% is scaled to controls: 0 for no effect and ±100 for the full control effect.

Peroxisome proliferator-activated receptor gamma (Homo sapiens), sequence (P37231 whole entry, looked up): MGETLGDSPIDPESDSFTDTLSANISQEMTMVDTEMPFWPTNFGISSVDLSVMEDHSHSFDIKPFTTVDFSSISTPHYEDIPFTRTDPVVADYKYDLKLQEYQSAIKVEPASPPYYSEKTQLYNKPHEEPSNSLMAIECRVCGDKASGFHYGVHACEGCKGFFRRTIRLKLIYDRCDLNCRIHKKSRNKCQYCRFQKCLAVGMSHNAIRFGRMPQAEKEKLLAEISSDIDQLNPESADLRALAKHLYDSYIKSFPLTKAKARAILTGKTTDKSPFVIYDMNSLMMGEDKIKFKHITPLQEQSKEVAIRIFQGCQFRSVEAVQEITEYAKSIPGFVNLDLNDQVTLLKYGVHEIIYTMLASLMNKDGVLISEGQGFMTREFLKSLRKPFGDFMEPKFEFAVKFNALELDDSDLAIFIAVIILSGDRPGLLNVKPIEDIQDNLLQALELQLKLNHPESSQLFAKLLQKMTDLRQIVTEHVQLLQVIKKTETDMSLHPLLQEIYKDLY
Aromatase (Homo sapiens), sequence (P11511 whole entry, looked up): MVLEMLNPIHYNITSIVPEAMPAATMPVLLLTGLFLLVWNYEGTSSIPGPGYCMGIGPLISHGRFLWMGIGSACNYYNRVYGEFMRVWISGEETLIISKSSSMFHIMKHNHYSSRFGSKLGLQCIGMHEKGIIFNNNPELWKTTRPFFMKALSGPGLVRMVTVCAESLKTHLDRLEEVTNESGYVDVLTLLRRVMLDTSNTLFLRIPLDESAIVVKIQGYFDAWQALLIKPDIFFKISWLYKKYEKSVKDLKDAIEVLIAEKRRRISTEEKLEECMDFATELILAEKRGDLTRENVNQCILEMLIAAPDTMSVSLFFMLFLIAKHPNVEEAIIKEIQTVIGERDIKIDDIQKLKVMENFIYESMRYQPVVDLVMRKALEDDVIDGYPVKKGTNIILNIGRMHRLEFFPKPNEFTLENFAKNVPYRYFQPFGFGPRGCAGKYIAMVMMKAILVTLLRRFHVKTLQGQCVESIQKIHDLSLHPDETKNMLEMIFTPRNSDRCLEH
Estrogen receptor (Homo sapiens), sequence (P03372 whole entry, looked up): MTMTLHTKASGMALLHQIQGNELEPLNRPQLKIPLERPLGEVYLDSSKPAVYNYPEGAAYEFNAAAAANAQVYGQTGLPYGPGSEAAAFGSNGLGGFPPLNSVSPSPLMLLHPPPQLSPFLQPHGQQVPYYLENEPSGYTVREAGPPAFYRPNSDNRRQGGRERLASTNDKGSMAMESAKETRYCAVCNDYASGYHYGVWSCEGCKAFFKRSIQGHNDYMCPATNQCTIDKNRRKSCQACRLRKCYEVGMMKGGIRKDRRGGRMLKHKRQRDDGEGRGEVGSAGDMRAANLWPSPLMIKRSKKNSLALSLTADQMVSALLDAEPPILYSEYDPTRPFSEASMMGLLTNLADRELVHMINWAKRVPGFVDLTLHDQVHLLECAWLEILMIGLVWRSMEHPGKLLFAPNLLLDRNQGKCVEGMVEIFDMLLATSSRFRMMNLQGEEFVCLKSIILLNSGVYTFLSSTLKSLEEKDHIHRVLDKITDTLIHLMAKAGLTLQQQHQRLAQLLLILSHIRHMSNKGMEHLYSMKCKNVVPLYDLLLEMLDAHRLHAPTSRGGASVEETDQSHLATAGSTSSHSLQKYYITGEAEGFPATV
Aryl hydrocarbon receptor (Homo sapiens), sequence (P35869 whole entry, looked up): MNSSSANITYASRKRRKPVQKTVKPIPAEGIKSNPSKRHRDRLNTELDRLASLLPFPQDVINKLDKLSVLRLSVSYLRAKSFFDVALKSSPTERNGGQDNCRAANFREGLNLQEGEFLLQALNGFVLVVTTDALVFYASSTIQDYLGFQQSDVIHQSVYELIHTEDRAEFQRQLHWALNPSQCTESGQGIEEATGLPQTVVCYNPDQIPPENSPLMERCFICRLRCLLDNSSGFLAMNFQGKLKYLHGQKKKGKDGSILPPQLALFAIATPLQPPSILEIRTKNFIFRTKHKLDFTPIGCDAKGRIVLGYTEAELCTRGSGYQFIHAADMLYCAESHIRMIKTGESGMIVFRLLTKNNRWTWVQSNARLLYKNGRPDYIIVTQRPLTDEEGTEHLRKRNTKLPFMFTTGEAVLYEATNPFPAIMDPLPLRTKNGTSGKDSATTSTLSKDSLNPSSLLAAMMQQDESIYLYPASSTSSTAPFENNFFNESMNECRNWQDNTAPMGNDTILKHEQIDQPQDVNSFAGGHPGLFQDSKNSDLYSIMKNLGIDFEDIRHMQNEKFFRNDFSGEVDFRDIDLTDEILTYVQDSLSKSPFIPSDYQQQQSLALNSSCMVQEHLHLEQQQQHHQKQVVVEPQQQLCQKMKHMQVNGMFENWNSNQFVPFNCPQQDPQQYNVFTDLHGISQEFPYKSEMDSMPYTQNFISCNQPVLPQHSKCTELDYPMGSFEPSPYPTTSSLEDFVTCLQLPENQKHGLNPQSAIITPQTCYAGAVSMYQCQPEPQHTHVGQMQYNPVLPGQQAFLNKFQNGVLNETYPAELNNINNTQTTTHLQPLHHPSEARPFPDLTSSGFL

For the compound `Nc1cccc(C(F)(F)F)c1`, the Potency result in test [1], in test [2], in [3], in test [4], in test [5] and in test [6] was “inactive” each time. Moreover, the Potency entry (in test [7]; in test [8]; in the test with Aromatase (Homo sapiens); in test [9]; in [10]; in [11]) was “inactive” in each case. The Potency result in test [12], in test [13], in test [14], in [15] and in test [16] was “inactive” each time.
For the compound `CC(=O)OC/C=C(\C)CCC=C(C)C`, the Potency entry in [1], in test [2], in test [3], in test [4], in test [5] and in test [6] was “inactive” in each case. For the same compound, the Potency result (in [7]; in test [8]; with Aromatase (Homo sapiens); in test [9]; in test [10]; in test [11]) was “inactive” each time. Further, the Potency result in test [12], in [17], in [13], in [18], in test [14] and in test [15] was “inactive” in each case. Moreover, the Potency result in [16] and in test [19] was “inactive” throughout.
As to `OC1CCCCC1`, the Potency result in [1], in [2], in test [3], in [4], in test [5] and in test [6] was “inactive” throughout. Further, the Potency result (in [7]; in test [8]; in the test with Aromatase (Homo sapiens); in test [9]; in test [10]; in [11]) was “inactive” throughout. Moreover, the Potency entry in test [12], in test [17], in [13], in [14], in test [15] and in test [16] was “inactive” each time.
As to `NC(=O)NC(N)=O`, the Potency entry in test [1], in [2], in [3], in [4], in test [5] and in test [6] was “inactive” in each case. For the same compound, the Potency entry (in test [7]; in test [8]; with Aromatase (Homo sapiens); in test [9]; in test [10]; in [11]) was “inactive” throughout. Besides, the Potency result in [12], in [17], in test [18], in test [14], in test [15] and in test [16] was “inactive” throughout. In [19], the Potency result is “inactive”.
On to `COc1ccc(N)c(OC)c1`, for which the Potency result in [1], in [2], in [3], in [4], in test [5] and in test [6] was “inactive” throughout. The Potency result (in test [7]; in test [8]; with Aromatase (Homo sapiens); in test [9]; in test [10]; in test [11]) was “inactive” each time. In addition, the Potency result in test [12], in test [17], in test [13], in [14], in test [15] and in test [16] was “inactive” in each case. For the same compound, in test [19], the Potency entry is “inactive”.
`Nc1cccc(N)n1`: the Potency result in [1], in test [2], in test [3], in [4], in [5] and in [6] was “inactive” in each case. Besides, the Potency entry (in test [7]; in test [8]; in the test with Aromatase (Homo sapiens); in test [9]; in test [11]; in [12]) was “inactive” each time. The Potency entry in test [17], in [13], in [14], in test [15], in [16] and in test [19] was “inactive” in each case. For the same compound, the Potency in [10] is 52.6 µM (active) and 61.1 µM (active).
Take `CN1CCCC1=O`: the Potency entry in test [1], in test [2], in test [3], in test [4], in test [5] and in test [6] was “inactive” in each case. Further, the Potency result (in [7]; in test [8]; in the test with Aromatase (Homo sapiens); in test [9]; in test [10]; in test [11]) was “inactive” each time. The Potency entry in [12], in test [17], in [13], in test [18], in [14] and in test [15] was “inactive” in each case. Moreover, the Potency entry in test [16] and in test [19] was “inactive” throughout.
`CCCCCCCCCCCC(=O)N(C)CC(=O)O`: the Potency in test [1] was 59.2 µM (active); in test [12] it was 15 µM (active). Moreover, the activity, negative = inhibition in [1] was 7.52% [at 8.44 µM]; in [3], -5.64% [at 6.71 µM]. Further, the Potency entry (in test [2]; in test [4]; in [5]; in [7]; in [8]; with Aromatase (Homo sapiens)) was “inactive” throughout. Besides, the Potency entry in test [9], in test [10], in test [11], in [13], in test [14] and in test [16] was “inactive” in each case. The activation in test [6] was -3.44% [at 8.47 µM]; in [12], 0.467% [at 7.08 µM]; in test [18], -3.99% [at 8.36 µM]. The ratio activity, negative = inhibition in test [17] is 4.34% [at 5.95 µM]. The activity change, negative = cytotoxicity in test [19] is -1.87% [at 5.95 µM].
